The list is not random: actives were taken first. Their share in the collection is about 0.33%.
GLS inh: inhibitors of human glutaminase (GLS); GLS enzymatic activity, qHTS titration; Potency, µM (highest dose often 45.5 µM), usual class: inhibitors; 410,000 compounds, 0.21% hits; AID 624170
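Human kidney-isoform GLS in 45 mM KH2PO4 pH 8.2, 0.02% Tween-20, with compound, started with 1mM L-Glutamine (added stock). Glutamate oxidase/HRP/Amplex red coupled fluorescence read at start and after 30 min at RT.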
PGK inhibitor: T. brucei PGK inhibition | P07378 | PGK/GAPDH coupled, Kinase-Glo luminescence, 60 min | Potency, µM (top dose mostly 57.5 µM), most hits filed as inhibitors | 380,000 compounds, 0.043% hits; further: nearly all actives have a fitted effect of over 60% in size
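Recombinant glycosomal PGK reaction used 1,3-bisphosphoglycerate generated in-well by GAPDH (100nM final) in 100mM TEA pH 7.6, 5mM MgCl2, 0.01% Tween-20. After 60 minutes at room temperature, ATP was read by Kinase-Glo Plus luminescence end-point.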
IDH1 R132H inh: blocks human mutant IDH1 R132H enzyme | O75874 | IDH1-R132H enzyme, NADPH consumption, diaphorase/resazurin fluorescence | Potency, µM (top dose mostly 76.6 µM), most hits filed as inhibitors | 390,000 compounds, 0.093% hits; further: nearly all actives have a fitted effect of over 65% in size
Target sequence (O75874 whole entry R132H, stated change not applied): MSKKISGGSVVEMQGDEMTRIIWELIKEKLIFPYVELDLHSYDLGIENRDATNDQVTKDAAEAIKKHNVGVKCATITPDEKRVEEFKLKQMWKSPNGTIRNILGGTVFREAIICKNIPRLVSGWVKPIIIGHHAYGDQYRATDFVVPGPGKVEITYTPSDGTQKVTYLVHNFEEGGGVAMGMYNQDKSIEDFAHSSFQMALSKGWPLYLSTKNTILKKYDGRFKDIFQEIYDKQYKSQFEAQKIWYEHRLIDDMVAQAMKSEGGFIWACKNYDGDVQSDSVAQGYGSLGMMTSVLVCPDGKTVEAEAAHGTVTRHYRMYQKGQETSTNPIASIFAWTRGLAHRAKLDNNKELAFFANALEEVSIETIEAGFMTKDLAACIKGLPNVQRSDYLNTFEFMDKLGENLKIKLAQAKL
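IDH1-R132H (0.5 ug/mL) preincubated 30 min with compound, then NADPH (0.016 mM) and alpha-KG (2 mM) added; 80 min at RT, pH 7.5. Remaining NADPH coupled via diaphorase/resazurin to fluorescence (540/590 nm); concentration-response curves normalized to no-enzyme control.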
Pin1 inh: blocks the human prolyl isomerase Pin1; Q13526; Pin1 FP peptide displacement, HiFluor488, 10 min; Potency, µM (titrated, usually from 115 µM), hits mostly inhibitors; 390,000 compounds, 0.009% hits; AID 504891; active means well fitted inhibition curve with a large enough effect in the polarisation, with a control signal flat, not every such curve was filed as active; inconclusive means small, poorly fitted or top-dose-only effect, or effect the other way, or a change in a side signal; inactive means no such curve, though single readings can be large or run the other way; the % refers to the polarisation
Target sequence (Q13526 whole entry, looked up): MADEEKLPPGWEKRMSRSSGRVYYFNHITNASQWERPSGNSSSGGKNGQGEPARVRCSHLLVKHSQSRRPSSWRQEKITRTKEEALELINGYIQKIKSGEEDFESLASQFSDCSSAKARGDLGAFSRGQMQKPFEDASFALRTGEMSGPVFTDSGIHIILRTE
Resorufin autofl: counter-screen for mutant IDH1 inhibitors: fluorescence interference. shares compounds with IDH1 R132H inh. Resorufin detection reagent fluorescence interference, cell-free. inhibition of signal, % at 51.2 µM. 750 tested, under 10 active
IDH1 WT: inhibits human wild-type IDH1, mutant selectivity check | Potency, µM (titrated, usually from 115 µM), hits mostly inhibitors | 750 compounds, 9% hits | shares compounds with IDH1 R132H inh | WT IDH1 enzyme, NADPH diaphorase/resazurin fluorescence; further: nearly all actives have a fitted effect of over 55% in size
Target sequence (O75874 whole entry, looked up): as the sequence (O75874 whole entry R132H, stated change not applied) above, with H132R counted along it
mIDH1 confirm: inhibits human mutant IDH1 enzyme in cherrypick confirmation; Potency, µM (top dose mostly 76.6 µM), most hits filed as inhibitors; IDH1 R132H enzyme, NADPH diaphorase/resazurin fluorescence; shares compounds with IDH1 R132H inh; 750 compounds, 83% hits; further: nearly all actives have a fitted effect of over 50% in size
Numbers stand for hits; i = inactive; ? = inconclusive; nt = no result given. Unless noted, the call rests on the fitted dose curve; in most records, active means well fitted curve in the direction sought with a large enough effect; inconclusive means small, poorly fitted or top-dose-only effect, or another doubt; inactive means no such curve, though single readings can be large; an effect the other way counts as inactive or inconclusive.

SMILES	GLS inh	PGK inhibitor	IDH1 R132H inh	Pin1 inh	Resorufin autofl	IDH1 WT	mIDH1 confirm
O=C1c2ccccc2C(=O)N1c1cncc2ccccc12	nt	nt	nt	i	nt	nt	nt
O=C(CNC(=O)c1ccccc1)OC(C(=O)Nc1ccc2c(c1)OCO2)c1ccccc1 (stereo not given)	nt	nt	nt	i	nt	nt	nt
CC(/C=C/c1ccc(C)o1)=C\C(=O)O	i	i	i	i	nt	nt	nt
O=C(NC1CCCCC1)C(c1cccs1)N(C(=O)c1ccccn1)c1ccccc1 (stereo not given)	i	nt	?	i	i	i	?
COc1ccc(Cl)cc1-n1c(=S)sc2c(=O)[nH]c(SCC(=O)NCCC(C)C)nc21	?	i	37µM	i	i	i	11µM
Cc1ccccc1C1=C/C(=C(\SS/C(C(=O)c2ccc(OCC(=O)O)c(Cl)c2Cl)=C2\C=C(c3ccccc3C)SS2)C(=O)c2ccc(OCC(=O)O)c(Cl)c2Cl)SS1	?	?	12µM	nt	i	i	40µM
COc1ccc(-c2nc3ccccc3c(=O)n2Cc2ccccc2)cc1CNc1ccc(NC(C)=O)cc1	nt	nt	nt	i	nt	nt	nt
COc1ccc(N(CC(=O)N2CCN(c3ccc(Cl)cc3)CC2)S(=O)(=O)c2c(C)n[nH]c2C)cc1	i	i	?	i	i	i	13µM
Cc1cc(C)nc(N/N=C/C2=C(N3CCOCC3)C(=C/c3ccccc3)/CC2)n1	i	i	29µM	i	i	i	20µM
COc1ccc(-c2nn3c(-c4ccccc4C)nnc3c3ccccc23)cc1	i	i	?	i	i	i	22µM
CCCCOc1ccc(/C=N/NC(=S)Nc2cc(C)ccc2C)cc1	nt	i	i	?	nt	nt	nt
Cc1ccc(N2C(=O)c3n[nH]c(C)c3C2c2ccc(C(C)C)cc2)cc1 (stereo not given)	i	i	?	i	i	i	28µM
O=C(CSc1nc(-c2ccccc2)nc2c1Cc1ccccc1O2)Nc1ccc(C(=O)O)cc1	?	?	i	?	nt	nt	nt
COc1ccc(C2Nc3ccccc3C(=O)N2CCCN(C)C)cc1COc1ccc(NC(C)=O)cc1 (stereo not given)	nt	nt	nt	i	nt	nt	nt
O=C1CCCC[C@@H](O)[C@H](O)C[C@H](c2ccccc2)O1	i	nt	nt	nt	nt	nt	nt
O=c1c2ccccc2nc2sc(NCc3ccc(Cc4ccccc4)cc3)nn12	nt	nt	nt	i	nt	nt	nt
Cc1ccc2cc(C(c3nnnn3C3CCCC3)N(Cc3ccco3)Cc3cccs3)c(=O)[nH]c2c1 (stereo not given)	i	i	i	i	nt	nt	nt
C=C1CC2(CC(c3ccccc3)OC(c3ccccc3)C2)OC1=O (stereo not given)	i	i	58µM	i	i	?	22µM
COC(=O)c1ccccc1NC(=O)c1ccccc1SC	i	i	i	i	nt	nt	nt
CCN(CC)C(=O)c1sc2c(c1C)c(=O)n(-c1ccc(C)c(C)c1)c(=O)n2Cc1cccc(Cl)c1	i	i	?	i	i	i	13µM
CCCCn1c(-c2ccc(C)cc2)c(C)n2c3c(=O)n(C)c(=O)n(C)c3nc12	i	i	?	i	i	i	11µM
CCn1cc(C(=O)NCc2ccco2)c(=O)c2cc(S(=O)(=O)N3CCC(C)CC3)ccc21	i	i	33µM	i	i	i	18µM
O=c1c2ccccc2nc2sc(Nc3ccc4c(c3)CNC4)nn12	nt	nt	nt	i	nt	nt	nt
COc1cccc(-c2nc3c(c(C)nn3-c3ccccc3)c3cc(OC)c(OC)cc23)c1	i	i	?	i	nt	nt	nt
COC1=C(Nc2ccc(OC)cc2)C(=O)c2ccccc2C1=O	i	i	i	i	nt	nt	nt
SMILES	GLS inh	PGK inhibitor	IDH1 R132H inh	Pin1 inh	Resorufin autofl	IDH1 WT	mIDH1 confirm
CCOC1=C2CN(S(=O)(=O)c3ccc(C)cc3)[C@H](c3cccc4ccccc34)C[C@H]2C(C#N)(C#N)C(C#N)(C#N)C1	i	nt	nt	nt	nt	nt	nt
Cc1cc(C)n2ncc(C(=O)Nc3ccccc3)c2n1	nt	nt	nt	i	nt	nt	nt
Cc1cc(C(=O)CCl)c(C)n1-c1cccc(S(=O)(=O)N2CCOCC2)c1	i	i	?	i	i	i	40µM
CCC(C)Sc1ccc([C@@H]2[C@@H]3C(=O)N(C)C(=O)[C@@H]3[C@]3(C(=O)OC)CCCCN23)cc1OC (stereo not given in full)	i	i	35µM	?	i	i	16µM
O=S(=O)(c1cccc(O)c1)N1CCN(S(=O)(=O)c2c(F)cccc2F)CC1	nt	nt	nt	i	nt	nt	nt
CCC(=O)C(Cc1ccccc1)(Cc1ccccc1)CC(C)N(C)C (stereo not given)	i	nt	nt	nt	nt	nt	nt
O=c1c(/C=N/Nc2ccccc2)c(Sc2nnnn2-c2ccccc2)nc2ccccn12	i	i	i	?	nt	nt	nt
C=C1CC2C(CCC3(C)C2CCC3(O)C(C)=O)C2(C)CCC(=O)C=C12 (stereo not given)	i	i	22µM	i	i	35µM	11µM
Cc1sc(NC(=O)c2ccco2)c(C(c2cccnc2)N2CCC(C)CC2)c1C (stereo not given)	i	i	?	i	i	i	?
CCCOC(=O)CSC1=C(C#N)C(c2ccccc2OCC)C(C#N)C(=O)N1 (stereo not given)	i	i	?	i	i	i	45µM
[2H]c1c([2H])c([2H])c2c([nH]c(=S)n2C2CCN(CCCC(=O)c3ccc(F)cc3)CC2)c1[2H]	i	nt	nt	nt	nt	nt	nt

High-throughput results as filed in PubChem.
